# Rows were chosen to be rich in hits. Some 2.4% of all compounds tested hit in one or more screens of this group.
# WRN helicase inh: blocks human WRN helicase; Q14191; WRN helicase unwinding, fluorescent forked duplex, kinetic; Potency, µM (highest dose often 114 µM), for the others: top-dose activity change, negative = inhibition, actives largely listed as inhibitors; 360,000 tested, 0.46% active; note: % is set by controls: 0 for no effect and ±100 for the full control effect; nearly all actives have a fitted effect of over 55% in size
# Target sequence (Q14191 whole entry, looked up): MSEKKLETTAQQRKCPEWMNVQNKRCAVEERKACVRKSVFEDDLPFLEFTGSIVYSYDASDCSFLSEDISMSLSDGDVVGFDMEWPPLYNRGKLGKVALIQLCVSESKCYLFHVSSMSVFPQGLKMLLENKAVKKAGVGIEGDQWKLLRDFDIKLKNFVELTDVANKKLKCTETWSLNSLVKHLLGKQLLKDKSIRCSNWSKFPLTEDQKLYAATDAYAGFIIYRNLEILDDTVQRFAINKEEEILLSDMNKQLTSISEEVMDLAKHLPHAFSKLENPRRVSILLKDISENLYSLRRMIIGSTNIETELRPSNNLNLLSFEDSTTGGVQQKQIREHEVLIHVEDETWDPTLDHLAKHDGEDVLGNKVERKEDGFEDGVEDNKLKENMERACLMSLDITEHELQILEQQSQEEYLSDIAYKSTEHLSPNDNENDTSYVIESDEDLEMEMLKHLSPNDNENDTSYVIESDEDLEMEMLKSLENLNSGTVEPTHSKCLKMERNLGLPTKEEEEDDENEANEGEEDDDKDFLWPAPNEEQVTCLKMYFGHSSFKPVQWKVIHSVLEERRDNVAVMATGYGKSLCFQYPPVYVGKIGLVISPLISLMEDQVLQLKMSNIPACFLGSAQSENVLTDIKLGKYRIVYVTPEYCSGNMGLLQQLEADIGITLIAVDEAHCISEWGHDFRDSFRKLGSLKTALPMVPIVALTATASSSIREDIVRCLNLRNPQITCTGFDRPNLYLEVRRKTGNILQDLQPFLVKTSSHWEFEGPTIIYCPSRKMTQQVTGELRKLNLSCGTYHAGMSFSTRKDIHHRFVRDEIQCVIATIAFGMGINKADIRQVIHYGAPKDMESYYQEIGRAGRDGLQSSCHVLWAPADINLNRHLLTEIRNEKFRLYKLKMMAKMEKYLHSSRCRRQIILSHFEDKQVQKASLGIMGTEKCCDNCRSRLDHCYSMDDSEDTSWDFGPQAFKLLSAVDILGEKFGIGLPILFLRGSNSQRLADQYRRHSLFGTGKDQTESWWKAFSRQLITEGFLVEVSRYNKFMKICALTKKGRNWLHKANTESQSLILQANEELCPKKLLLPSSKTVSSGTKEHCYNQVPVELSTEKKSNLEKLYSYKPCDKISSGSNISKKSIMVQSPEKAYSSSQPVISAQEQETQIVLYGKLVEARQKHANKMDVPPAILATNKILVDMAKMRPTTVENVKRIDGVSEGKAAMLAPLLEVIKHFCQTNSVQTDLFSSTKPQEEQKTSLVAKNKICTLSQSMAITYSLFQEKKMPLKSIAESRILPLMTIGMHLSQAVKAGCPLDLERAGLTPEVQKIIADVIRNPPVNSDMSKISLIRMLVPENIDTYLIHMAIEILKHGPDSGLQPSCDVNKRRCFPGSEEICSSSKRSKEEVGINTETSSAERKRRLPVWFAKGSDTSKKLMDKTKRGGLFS
#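 WRN at 20 nM final preincubated with compound 15 min at room temperature; reaction started with 100 nM fluorophore/quencher forked duplex oligonucleotide and 2 mM ATP final. Unwinding followed kinetically by red fluorescence (ex 525, em 598 nm).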
# POLH inh: blocks human DNA polymerase eta activity; Q9Y253; recombinant Pol eta, fluorescent DNA replication assay; Potency, µM (top dose mostly 114 µM), for the others: at the highest dose activity change, negative = inhibition, most hits filed as inhibitors; 390,000 tested, 1.2% active; AID 588591; note: % is set by controls: 0 for no effect and ±100 for the full control effect
#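 Fluorescent replication assay: 50 nM final substrate added after a 15 min room-temperature compound preincubation with 10 nM enzyme. Signal taken at 0 min and again at 10 min.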
# FEN1 inhibitor: human FEN1 inhibition. AID 588795. 390,000 tested, 0.35% active. P39748. Potency, µM (doses to about 114 µM), inactives show at the top dose activity change, negative = inhibition, actives largely listed as inhibitors. Recombinant FEN1 flap cleavage, fluorescence, 15 min; note: % is set by controls: 0 for no effect and ±100 for the full control effect; nearly all actives have a fitted effect of over 65% in size
#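 Reaction started by adding substrate (50 nM final) to 10 nM enzyme after 15 min room-temperature compound preincubation. Reads at 0 and 15 min, with data normalized and fitted to a four-parameter Hill equation.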
# POLB inh: inhibitors of human DNA polymerase beta. P06746. Pol beta primer extension/strand displacement, fluorescence kinetic. Potency, µM (titrated, usually from 114 µM), for inactives: at the highest dose activity change, negative = inhibition, hits mostly inhibitors. 340,000 tested, 1.3% active. AID 485314; note: % is set by controls: 0 for no effect and ±100 for the full control effect
#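 Pol beta (10 nM) and compounds were preincubated 15 min at room temperature, then 50 nM substrate (final) started primer extension/strand displacement. Reads were taken at 0 and 10 min; concentration-response data were fitted to a four-parameter Hill equation.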
# Pol iota inh: inhibitors of human DNA polymerase iota. Q9UNA4. Pol iota fluorescent replication assay, 10 min. Potency, µM (titrated, usually from 115 µM), for the others: top-dose activity, negative = inhibition, actives largely listed as inhibitors. 390,000 tested, 1% active. AID 588590
#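 Fluorescent replication assay read twice, at 0 min and 10 min after adding 50 nM (final) substrate. Enzyme (10 nM) and compounds were first incubated 15 min at room temperature; enzyme-free buffer wells were negative controls.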
# POLK inh: inhibitors of human DNA polymerase kappa; Q9UBT6; purified Pol kappa, fluorescent DNA synthesis assay, 10 min; Potency, µM (series often up to 107 µM), for the others: at the top dose activity, negative = inhibition, usual class: inhibitors; 400,000 tested, 0.53% active; note: % is set by controls: 0 for no effect and ±100 for the full control effect
#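 Kinetic fluorescence readout at 0 and 10 min followed reaction start with substrate at 50 nM final. Beforehand, enzyme (10 nM Pol kappa) stood 15 min with compound at room temperature; buffer-only wells were negative controls.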
# An asterisk follows results filed as active; ? = inconclusive; . = not tested or not shown; ! = a repeat was not active; [ ] = remark or other dose. Calls come from the whole dose curve; as a rule, active = well fitted curve in the direction sought with a large enough effect; inconclusive = small, poorly fitted or top-dose-only effect, or another doubt; inactive = no such curve, though single readings can be large; an effect the other way counts as inactive or inconclusive. Potency is the fitted concentration of half-maximal effect.
SMILES,WRN helicase inh,POLH inh,FEN1 inhibitor,POLB inh,Pol iota inh,POLK inh
C=CCN1C(=O)/C(=C/c2ccc(-c3ccc(F)cc3)o2)SC1=S,-3%,-11%,-4%,10µM*,13%,0%
NC(=O)c1cccc2c1C(=O)N(C1CCCCC1)C2,-12%[57.1 µM],50µM*,-11%,?,?,?
Cc1cccc(N2CCN(C(=O)c3noc4c3COc3ccc(C)cc3-4)CC2C)c1 (stereo unspecified),-2%,-13%,-10%,2%,50µM*!,?
COC(=O)c1c(NC(=O)c2ccccc2)sc(C(=O)c2ccccc2)c1C,-6%,-5%,-3%,39%,-11%,-10%
N#Cc1nccnc1S(=O)(=O)c1cccs1,50µM*,-10%,4%,-6%,148%,-4%
C[n+]1c(/C=C/c2ccc(F)cc2)ccc2ccccc21,.,.,?,.,29%,-27%
Cc1cc(C)cc(NC(=O)CSCc2nc3c(nnn3Cc3ccc(F)cc3)c(=O)[nH]2)c1,-28%[57.1 µM],?,?,.,45µM*,-39%
COc1cccc(-n2ccnc2SCC(=O)Nc2cccc3ccccc23)c1,.,-9%,1%,1%,-3%,-7%[60.1 µM]
COc1cccc(-c2nc(SCc3cccc(Br)c3)n3[nH]c(=O)cc3n2)c1,.,?,-18%,13µM*,?,-43%
COc1ccc2c(c1)c1c(c(=O)n(Cc3ccccc3)c(=O)n1Cc1cccc(Cl)c1)n2C,.,-5%,5%,-5%,-3%,5%
Cc1cc(C)cc(C(=O)Oc2coc(CSc3nnc(NC(=O)C4CC4)s3)cc2=O)c1,-11%,?,1%,0%,?,-7%
CCN(CC)c1ccc(NC(=O)Nc2ccc(C(C)=O)cc2)cc1,-2%,-1%,-2%,?,2%,-19%
CCOc1ccc(NC(=O)Cn2c(=O)n(CC3CCC(C(=O)NCCc4ccccc4)CC3)c(=O)c3ccccc32)cc1 (stereo unspecified),.,-9%,-3%,-2%,-13%,-25%
Cc1nn(-c2ccccn2)c2c1C(=O)C(Br)CC2 (stereo unspecified),56µM*,7%,-5%,10%,133%,-3%
O=c1cc(-c2ccccc2)oc2ccc(O)cc12,3%,-12%,?,-20%,8%,-3%
Cc1ccc(CCNS(=O)(=O)c2cc(-c3cc(C)no3)ccc2C)cc1,.,-7%,-18%,1%,12%,-4%
Nc1cc2c(cc1[N+](=O)[O-])OCCO2,-14%,-21%,2%,2%,23%,-2%
CCOc1ccc(-n2c(SCC(=O)NCC3CCCO3)nc3c([nH]c4ccccc43)c2=O)cc1 (stereo unspecified),.,-6%,4%,34%,-27%,-2%[60.1 µM]
Cc1cc(=O)n2nc(N(C)CC(=O)NCc3cccc(Br)c3)sc2n1,.,-12%,20%,-3%,17%,-8%
COc1ccccc1/C=C(/CC(=O)NCc1ccc(F)cc1)c1nc2ccccc2s1,-8%[57.1 µM],?,0%,45µM*,?,-17%
CC1CN(c2ccccc2)C(=O)CS1 (stereo unspecified),-13%[57.1 µM],20µM*,-4%,45µM*,?,-25%
CCCC(=O)Nc1ccc(C(=O)N/N=C/c2ccc([N+](=O)[O-])o2)cc1,3%[11.6 µM],?,-29%,45µM*,?,-10%
COc1cccc2c(N/N=C/c3ccc(O)c(O)c3)cc(C)nc12,-4%,-9%,-13%,20µM*,?,-31%
Cc1c(CC(=O)NCc2ccccc2)c(=O)oc2c(C)c(O)ccc12,.,2%,28%,-10%,4%,5%
CC(=O)c1cccc(NC(=O)COC(=O)c2ccc(S(C)(=O)=O)c([N+](=O)[O-])c2)c1,-24%[57.1 µM],79µM*,-15%,10%,?,-5%
SMILES,WRN helicase inh,POLH inh,FEN1 inhibitor,POLB inh,Pol iota inh,POLK inh
O=C(NC(=S)Nc1ccc(NC(=O)c2cccs2)cc1)c1cc2ccccc2o1,-23%,?,7%,13µM*,3%,-15%
COc1cc(NC(=O)CSc2nnc3c(n2)[nH]c2ccc(S(=O)(=O)NC(C)C)cc23)cc(OC)c1OC,-7%[11.6 µM],18µM*,11%,?,45µM*,?
CCCOc1cccc(C2c3c(oc4cc(C)c(C)cc4c3=O)C(=O)N2CCCN2CCOCC2)c1 (stereo unspecified),.,-25%,3%,-13%,0%,-13%
O=C(Nc1ccc(F)cc1)[C@H](Cc1ccccc1)N1Cc2ccccc2C1=O,.,-21%,-8%,-4%,20%,-7%
O=C(CCC(=O)N1CCN(c2ccc(O)cc2)CC1)c1cccs1,-3%,-21%,11%,?,71µM*,-12%
NC(=O)[C@@H]1CCCNc2c(F)cc([N+](=O)[O-])cc2C(=O)N[C@@H](CCC(=O)O)C(=O)N[C@@H](CO)C(=O)N1,-4%,3%,-7%,11%,?,-21%
COc1ccc(-n2c(=O)c3c(c4cc(OC)ccc4n3C)n(C)c2=O)cc1,.,-10%,-9%,25%,7%,-8%
Cn1c(=O)n(-c2ccc3c(c2)OCO3)c2nc(-c3ccccc3)nc(C(N)=O)c21,.,?,-1%,6.3µM*,-7%,-26%
O=C(Nc1ccccc1)c1ccc(N2CCN(c3ccccn3)CC2)c(S(=O)(=O)N2CCOCC2)c1,-12%,-18%,-15%,-20%,89µM*,-12%
COC(=O)c1ccc(OC(=O)c2ccccn2)cc1,3%,9%,-5%,?,18µM*,-9%
CCN(CC)CCNC(=O)c1c2c(nc3ccccc13)C(=O)N(C1CCCCC1)C2,.,-16%,5%,2%,17%,0%
COc1ccc(-c2cc(C(=O)OCC(=O)c3c(N)n(C)c(=O)n(C)c3=O)c3ccccc3n2)cc1,0%,-4%,8%,-1%,33%,0%
CCN1CCN(c2cc(N3CCN(C(=O)c4ccco4)CC3)c3c4c(onc24)-c2ccccc2C3=O)CC1,152%,-12%,?,-2%,28µM*,-17%
CC(=O)N/C(=C/c1ccccc1)c1sc2ccccc2[n+]1CCCCI,.,.,?,.,?,-33%
Cc1ccccc1C(=O)Nc1ccccc1C(=O)N1CCC(C)CC1,1%,-1%,89µM*,20%,-8%,-14%
COc1ccc(-c2nc(C)c(CCNC(=O)c3cccc(C)c3)s2)cc1OC,.,-12%,-20%,24%,6%,-5%[60.1 µM]
CCS(=O)(=O)c1c([N+](=O)[O-])ncn1C,-3%,-13%,-2%,1%,24%,11%
COc1ccc(-n2nc(C(=O)NCCc3ccc(OC)c(OC)c3)c3c4ccccc4n(C)c3c2=O)cc1Cl,.,-5%,2%,43%,4%,9%
O=C(NCCc1ccccc1)C1CC(=O)N(C2CCCCCC2)C1 (stereo unspecified),-4%,5%,-15%,-7%,79µM*,0%
COc1ccc2oc(=O)c(-c3nnc(NCc4ccco4)s3)cc2c1,?,?,?,25µM*,10µM*,?
O=C(COC(=O)Cc1ccc(F)cc1)NCc1ccco1,4%[11.6 µM],?,-1%,22µM*,?,?
